Measured values from the supplement of paper PMC12645437, “Orthogonal IMiD-Degron Pairs Induce Selective Protein Degradation in Cells” (ACS Chemical Biology, 2025).
In all, about 8,300 sequences were measured (“log2 fold change of degron read counts, EGFP-low vs EGFP+ sorted cells (limma voom), compound-induced degradation”: median about -1.1, highest 2% from about 3.2 on). For the sample, the highest values were picked, then their nearest neighbours and some sequences at random.

Molecular target: T1, CRBN, Q96SW2
T1 chain: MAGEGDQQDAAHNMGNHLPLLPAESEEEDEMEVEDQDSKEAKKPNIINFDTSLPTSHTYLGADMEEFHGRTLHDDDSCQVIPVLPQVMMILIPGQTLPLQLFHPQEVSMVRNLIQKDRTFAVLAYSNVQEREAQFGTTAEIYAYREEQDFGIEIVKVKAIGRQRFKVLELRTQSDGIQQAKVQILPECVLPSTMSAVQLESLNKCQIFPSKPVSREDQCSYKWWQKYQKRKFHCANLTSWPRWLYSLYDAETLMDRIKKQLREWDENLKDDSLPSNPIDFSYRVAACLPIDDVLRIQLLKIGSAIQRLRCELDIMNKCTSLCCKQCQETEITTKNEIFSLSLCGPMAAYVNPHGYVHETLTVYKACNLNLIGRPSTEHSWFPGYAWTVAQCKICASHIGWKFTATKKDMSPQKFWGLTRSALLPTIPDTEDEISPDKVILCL
Test: log2 fold change of degron read counts, EGFP-low vs EGFP+ sorted cells (limma voom), compound-induced degradation; higher = more compound-induced degradation of the degron-EGFP fusion; degrons are variants of IKZF1/3 zinc finger 2; compound dose not given here
Settings: Jurkat, 18 h

[1] = compound: compound 19 (5-tert-butyl-thalidomide)
[2] = compound: compound 22 (5-morpholino-thalidomide)
[3] = compound: compound 33 (diphenyl IMiD analogue)
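Note: pooled lentiviral library of zinc finger degron-EGFP fusions in mCherry-positive Jurkat cells, FACS-sorted after compound exposure, with degron abundance counted by next-generation sequencing.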

## FECEICGRDFTQKGNLLRHIKL [46F_47E_49E_50I_52G_53R_54D_55F_67L_, Q9UKT9]
[1]
  log2 fold change of degron read counts: -3.1
[2]
  log2 fold change of degron read counts: -3.32
[3]
  log2 fold change of degron read counts: -2.34
compound: thalidomide
  log2 fold change of degron read counts: -2.82

## LGCEICGFNCTQKGNLLRHIKL [46L_47G_49E_50I_52G_53F_54N_55C_67L_, Q9UKT9]
[1]
  log2 fold change of degron read counts: -0.546
[2]
  log2 fold change of degron read counts: -1.21
[3]
  log2 fold change of degron read counts: -1.47
compound: thalidomide
  log2 fold change of degron read counts: -1.13

## FVCEICGRKFTQKGNLLRHIKL [46F_47V_49E_50I_52G_53R_54K_55F_67L_, Q9UKT9]
[1]
  log2 fold change of degron read counts: -1.83
[2]
  log2 fold change of degron read counts: -1.33
[3]
  log2 fold change of degron read counts: -1.16
compound: thalidomide
  log2 fold change of degron read counts: 1.3

## LLCEICGFICTQKGNLLRHIKL [46L_47L_49E_50I_52G_53F_54I_55C_67L_, Q9UKT9]
[1]
  log2 fold change of degron read counts: -0.407
[2]
  log2 fold change of degron read counts: -0.959
[3]
  log2 fold change of degron read counts: 0.146
compound: thalidomide
  log2 fold change of degron read counts: 1.04

## FHCPICGRQFTQKGNLLRHIKL [46F_47H_49P_50I_52G_53R_54Q_55F_67L_, Q9UKT9]
[1]
  log2 fold change of degron read counts: 0.0895
[2]
  log2 fold change of degron read counts: 0.838
[3]
  log2 fold change of degron read counts: 1.45
compound: thalidomide
  log2 fold change of degron read counts: 0.286

## LSCPICGFRCTQKGNLLRHIKL [46L_47S_49P_50I_52G_53F_54R_55C_67L_, Q9UKT9]
[1]
  log2 fold change of degron read counts: 2.79
[2]
  log2 fold change of degron read counts: 2.57
[3]
  log2 fold change of degron read counts: 1.22
compound: thalidomide
  log2 fold change of degron read counts: 2.27

## LRCPICGFPCTQKGNLLRHIKL [46L_47R_49P_50I_52G_53F_54P_55C_67L_, Q9UKT9]
[1]
  log2 fold change of degron read counts: 2.94
[2]
  log2 fold change of degron read counts: 3.54
[3]
  log2 fold change of degron read counts: 3.02
compound: thalidomide
  log2 fold change of degron read counts: 3.44

## LICPICGFPCTQKGNLLRHIKL [46L_47I_49P_50I_52G_53F_54P_55C_67L_, Q9UKT9]
[1]
  log2 fold change of degron read counts: 0.112
[2]
  log2 fold change of degron read counts: 1.65
[3]
  log2 fold change of degron read counts: 0.899
compound: thalidomide
  log2 fold change of degron read counts: 1.78

## LMCPICGFECTQKGNLLRHIKL [46L_47M_49P_50I_52G_53F_54E_55C_67L_, Q9UKT9]
[1]
  log2 fold change of degron read counts: -0.925
[2]
  log2 fold change of degron read counts: 0.39
[3]
  log2 fold change of degron read counts: 2.43
compound: thalidomide
  log2 fold change of degron read counts: 1.39

## LKCPICGFRCTQKGNLLRHIKL [46L_47K_49P_50I_52G_53F_54R_55C_67L_, Q9UKT9]
[1]
  log2 fold change of degron read counts: -1.28
[2]
  log2 fold change of degron read counts: -2.03
[3]
  log2 fold change of degron read counts: -2.25
compound: thalidomide
  log2 fold change of degron read counts: -0.57

## LNCPICGFRCTQKGNLLRHIKL [46L_47N_49P_50I_52G_53F_54R_55C_67L_, Q9UKT9]
[1]
  log2 fold change of degron read counts: 1.52
[2]
  log2 fold change of degron read counts: 0.801
[3]
  log2 fold change of degron read counts: 0.131
compound: thalidomide
  log2 fold change of degron read counts: 1.04

## LVCPICGFECTQKGNLLRHIKL [46L_47V_49P_50I_52G_53F_54E_55C_67L_, Q9UKT9]
[1]
  log2 fold change of degron read counts: 0.125
[2]
  log2 fold change of degron read counts: 2.29
[3]
  log2 fold change of degron read counts: 1.28
compound: thalidomide
  log2 fold change of degron read counts: 2.99

## LQCPICGFECTQKGNLLRHIKL [46L_47Q_49P_50I_52G_53F_54E_55C_67L_, Q9UKT9]
[1]
  log2 fold change of degron read counts: 1.35
[2]
  log2 fold change of degron read counts: 1.29
[3]
  log2 fold change of degron read counts: 2.04
compound: thalidomide
  log2 fold change of degron read counts: 3.44

## LFCPICGFRCTQKGNLLRHIKL [46L_47F_49P_50I_52G_53F_54R_55C_67L_, Q9UKT9]
[1]
  log2 fold change of degron read counts: 3.24
[2]
  log2 fold change of degron read counts: 3.2
[3]
  log2 fold change of degron read counts: 1.81
compound: thalidomide
  log2 fold change of degron read counts: 1.69

## LHCPICGFRCTQKGNLLRHIKL [46L_47H_49P_50I_52G_53F_54R_55C_67L_, Q9UKT9]
[1]
  log2 fold change of degron read counts: 2.28
[2]
  log2 fold change of degron read counts: 2.4
[3]
  log2 fold change of degron read counts: 1.58
compound: thalidomide
  log2 fold change of degron read counts: 1.74

## LACPICGFRCTQKGNLLRHIKL [46L_47A_49P_50I_52G_53F_54R_55C_67L_, Q9UKT9]
[1]
  log2 fold change of degron read counts: 3.37
[2]
  log2 fold change of degron read counts: 2.7
[3]
  log2 fold change of degron read counts: 1.18
compound: thalidomide
  log2 fold change of degron read counts: 2.12

## LCCPICGFPCTQKGNLLRHIKL [46L_47C_49P_50I_52G_53F_54P_55C_67L_, Q9UKT9]
[1]
  log2 fold change of degron read counts: 0.812
[2]
  log2 fold change of degron read counts: 1.08
[3]
  log2 fold change of degron read counts: 1.35
compound: thalidomide
  log2 fold change of degron read counts: 1.76

## FCCPVCGAMFTQKGNLLRHIKL [46F_47C_49P_50V_52G_53A_54M_55F_67L_, Q9UKT9]
[1]
  log2 fold change of degron read counts: 1.36
[2]
  log2 fold change of degron read counts: 0.957
[3]
  log2 fold change of degron read counts: 2.19
compound: thalidomide
  log2 fold change of degron read counts: 1.18

## FGCNVCGACFTQKGNLLRHIKL [46F_47G_49N_50V_52G_53A_54C_55F_67L_, Q9UKT9]
[1]
  log2 fold change of degron read counts: 0.221
[2]
  log2 fold change of degron read counts: 0.434
[3]
  log2 fold change of degron read counts: 1.03
compound: thalidomide
  log2 fold change of degron read counts: -0.871

## FRCEICGHAFTQKGNLLRHIKL [46F_47R_49E_50I_52G_53H_54A_55F_67L_, Q9UKT9]
[1]
  log2 fold change of degron read counts: -3.15
[2]
  log2 fold change of degron read counts: -2.82
[3]
  log2 fold change of degron read counts: -1.17
compound: thalidomide
  log2 fold change of degron read counts: -1.87

## FACNVCGAEFTQKGNLLRHIKL [46F_47A_49N_50V_52G_53A_54E_55F_67L_, Q9UKT9]
[1]
  log2 fold change of degron read counts: -1.27
[2]
  log2 fold change of degron read counts: -1.39
[3]
  log2 fold change of degron read counts: -1.75
compound: thalidomide
  log2 fold change of degron read counts: -2.2

## FMCSVCGHCFTQKGNLLRHIKL [46F_47M_49S_50V_52G_53H_54C_55F_67L_, Q9UKT9]
[1]
  log2 fold change of degron read counts: -2.46
[2]
  log2 fold change of degron read counts: -3.02
[3]
  log2 fold change of degron read counts: -2.83
compound: thalidomide
  log2 fold change of degron read counts: -2.57

## FICNQCGRSFTQKGNLLRHIKL [46F_47I_49N_50Q_52G_53R_54S_55F_67L_, Q9UKT9]
[1]
  log2 fold change of degron read counts: -3.32
[2]
  log2 fold change of degron read counts: -3.15
[3]
  log2 fold change of degron read counts: -3.35
compound: thalidomide
  log2 fold change of degron read counts: -3.61

## FACEQCGAKFTQKGNLLRHIKL [46F_47A_49E_50Q_52G_53A_54K_55F_67L_, Q9UKT9]
[1]
  log2 fold change of degron read counts: 1.9
[2]
  log2 fold change of degron read counts: -1.51
[3]
  log2 fold change of degron read counts: -3.24
compound: thalidomide
  log2 fold change of degron read counts: -1.44

## LTCEICGFECTQKGNLLRHIKL [46L_47T_49E_50I_52G_53F_54E_55C_67L_, Q9UKT9]
[1]
  log2 fold change of degron read counts: -0.328
[2]
  log2 fold change of degron read counts: 0.102
[3]
  log2 fold change of degron read counts: -0.375
compound: thalidomide
  log2 fold change of degron read counts: 0.759

## FSCPICGHVFTQKGNLLRHIKL [46F_47S_49P_50I_52G_53H_54V_55F_67L_, Q9UKT9]
[1]
  log2 fold change of degron read counts: -2.55
[2]
  log2 fold change of degron read counts: -2.29
[3]
  log2 fold change of degron read counts: -1.52
compound: thalidomide
  log2 fold change of degron read counts: -1.64

## FLCDVCGAKFTQKGNLLRHIKL [46F_47L_49D_50V_52G_53A_54K_55F_67L_, Q9UKT9]
[1]
  log2 fold change of degron read counts: -1.99
[2]
  log2 fold change of degron read counts: -3.99
[3]
  log2 fold change of degron read counts: -1.78
compound: thalidomide
  log2 fold change of degron read counts: -0.928

## FLCEICGHCFTQKGNLLRHIKL [46F_47L_49E_50I_52G_53H_54C_55F_67L_, Q9UKT9]
[1]
  log2 fold change of degron read counts: -3.3
[2]
  log2 fold change of degron read counts: -3.75
[3]
  log2 fold change of degron read counts: -3.16
compound: thalidomide
  log2 fold change of degron read counts: -2.4
